# In PubChem BioAssay (Tox21):
# Records with an inconclusive call do not appear. Entries that show only a call come without a potency. Calls of active or inactive are those of the source. Calls follow the shape of the dose curve; as a rule, active = well fitted curve in the direction sought with a large enough effect in the repeat runs; inconclusive = weak or mixed curves; inactive = no such curve, though single readings can be large; an effect the other way counts as inactive or inconclusive.
# Target: Nuclear receptor subfamily 1 group I member 2 (Homo sapiens) (UniProt O75469)
# Experiment: Human pregnane X receptor (PXR) small molecule agonists, qHTS assay (AID 1346982); also: nearly all actives have a fitted effect of over 35% in size; also: potency is read from the fitted curve at half-maximal effect
# Settings: PXR-Luc HepG2, CYP3A4 luciferase reporter, 24 h; series mostly up to 92.4 µM
# Summary of the method: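 Stable HepG2 line reporting PXR-mediated CYP3A4 expression via luciferase. Treatment: 24 hr with compounds in DMSO at 37 C. Detection: ONE-Glo luminescence.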
# Sequence of Nuclear receptor subfamily 1 group I member 2 (Homo sapiens) (O75469 whole entry, looked up): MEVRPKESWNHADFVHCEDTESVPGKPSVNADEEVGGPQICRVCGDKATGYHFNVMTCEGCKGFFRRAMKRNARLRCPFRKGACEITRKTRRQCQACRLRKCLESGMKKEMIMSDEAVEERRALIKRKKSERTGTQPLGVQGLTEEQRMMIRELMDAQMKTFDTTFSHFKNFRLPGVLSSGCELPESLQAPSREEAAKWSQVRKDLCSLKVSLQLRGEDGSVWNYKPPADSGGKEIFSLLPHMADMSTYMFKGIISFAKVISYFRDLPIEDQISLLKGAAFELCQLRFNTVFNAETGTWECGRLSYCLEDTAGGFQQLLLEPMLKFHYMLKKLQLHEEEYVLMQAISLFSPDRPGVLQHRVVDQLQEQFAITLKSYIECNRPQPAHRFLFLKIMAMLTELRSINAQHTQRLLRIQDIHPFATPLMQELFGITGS
row,Structure (SMILES),Potency
1,C(=C\c1ccccc1)/c1ccccc1,inactive
2,CC(CCC(=O)O)C(=O)O (centres undefined),inactive
3,CCOC(C)=O,inactive
4,O=C(Nc1cccc2c(=O)cc(-c3nn[nH]n3)oc12)c1ccc(OCCCCc2ccccc2)cc1,inactive
5,CCCCCCCCN,27 µM (active)
6,CC(O)c1ccccc1 (centres undefined),inactive
7,O=C(Cn1ccnc1[N+](=O)[O-])NCCO,inactive
8,COC(=O)CS,inactive
9,C1COC1,inactive
10,O=C1CCCCCCCCCCOCCCCO1,inactive
11,C=C/C(C)=C/C/C=C(\C)CCC=C(C)C,27.3 µM (active)
12,O=C1c2ccccc2C(=O)c2c(O)c(O)cc(O)c21,inactive
13,O=C(O)C[C@H](NC(=O)OCc1ccccc1)C(=O)O,inactive
14,CC(=O)Oc1ccc([N+](=O)[O-])cc1CCl,inactive
15,O=c1[nH]ncc2ccccc12,inactive
16,CC(C)=CCC1C(=O)N(c2ccccc2)N(c2ccccc2)C1=O,29.8 µM (active)
17,OCCOCC#CCOCCO,inactive
18,c1csc(SSc2cccs2)c1,9.69 µM (active)
19,C=C(C)C(=O)OCCCCCCCCCCCCC,inactive
20,Cc1cc(C)cc(N)c1,61.9 µM (active)
21,C[C@@H]1CN(CCCn2c3ccccc3c3ccccc32)C[C@H](C)N1,inactive
22,NC(=O)c1ccncc1,inactive
23,CCOC(=O)/C=C/C(=O)OCC,inactive

# Target: Nuclear receptor subfamily 1 group I member 2 (Rattus norvegicus) (UniProt Q9R1A7)
# Experiment: Rat pregnane X receptor (rPXR) activation by small molecules, qHTS assay (AID 1346983); also: nearly all actives have a fitted effect of over 20% in size; also: potency is read from the fitted curve at half-maximal effect
# Settings: rPXR luciferase reporter cells, One-Glo luminescence, 24 h; max activation: active compounds read high
# Summary of the method: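 Cell-based rPXR luciferase reporter assay, 2,000 cells per well, rested 5hr at 37 C before compound addition in DMSO, then 24 hr at 37 C. One-Glo reagent was added and luminescence read after 30 min at room temperature.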
# Sequence of Nuclear receptor subfamily 1 group I member 2 (Rattus norvegicus) (Q9R1A7 whole entry, looked up): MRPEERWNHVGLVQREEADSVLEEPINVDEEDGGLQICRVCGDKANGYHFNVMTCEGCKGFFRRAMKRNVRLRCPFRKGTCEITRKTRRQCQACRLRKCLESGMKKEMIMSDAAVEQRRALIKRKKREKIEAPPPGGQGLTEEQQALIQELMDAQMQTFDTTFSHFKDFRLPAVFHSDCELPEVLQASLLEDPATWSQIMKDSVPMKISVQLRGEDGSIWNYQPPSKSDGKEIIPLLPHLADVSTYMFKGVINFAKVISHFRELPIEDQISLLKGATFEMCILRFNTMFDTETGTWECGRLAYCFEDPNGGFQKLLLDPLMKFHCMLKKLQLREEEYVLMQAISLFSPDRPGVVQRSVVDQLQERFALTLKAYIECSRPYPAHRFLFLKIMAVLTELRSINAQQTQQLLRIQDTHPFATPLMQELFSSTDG
Structure (SMILES),max activation,Potency
O=C(CCCN1CC=C(n2c(=O)[nH]c3ccccc32)CC1)c1ccc(F)cc1,0.857% (inactive),
CCOC(C)=O,-1.67% (inactive),
CC1(C)O[C@@H]2C[C@H]3[C@@H]4C[C@H](F)C5=CC(=O)C=C[C@]5(C)[C@H]4[C@@H](O)C[C@]3(C)[C@]2(C(=O)CO)O1,,8.91 µM (active)
COc1ccccc1N1CCN(CCCCNC(=O)c2ccc(-c3ccc(C(C)=O)cc3)cc2)CC1,-3.31% (inactive),
C=Cc1ccc(S(=O)(=O)O)cc1,-2.52% (inactive),
CC(C)=CCC1C(=O)N(c2ccccc2)N(c2ccccc2)C1=O,,28.2 µM (active)
CCOC(=O)OC(C)OC(=O)[C@@H]1N2C(=O)[C@@H](NC(=O)[C@H](N)c3ccccc3)[C@H]2SC1(C)C (some centres undefined),0.482% (inactive),
C[C@@H]1CN(CCCn2c3ccccc3c3ccccc32)C[C@H](C)N1,-9.24% (inactive),
O=C(O)c1ccc(OCCCOc2ccc(C(=O)O)cc2)cc1,-2.11% (inactive),
CC(=O)N/N=C/c1ccc([N+](=O)[O-])o1,-3.83% (inactive),

# Target: Nuclear receptor subfamily 1 group I member 2 (Homo sapiens) (UniProt O75469)
# Experiment: Human pregnane X receptor (PXR) activation by small molecules, qHTS assay (AID 1346985); also: nearly all actives have a fitted effect of over 40% in size
# Settings: DPX-2 HepG2 CYP3A4-luciferase, 24 h; series mostly up to 38.3 µM
# Summary of the method: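 DPX-2 cells (HepG2 co-transfected with a PXR response element and a CYP3A4-promoter luciferase construct) were seeded at 2,000 per well, rested 5 hr at 37C, then exposed to DMSO-dissolved compounds for 24 hr. Activation was read as luciferase luminescence.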
row,Structure (SMILES),Potency
1,CCOC(C)=O,inactive
2,CC1(C)O[C@@H]2C[C@H]3[C@@H]4C[C@H](F)C5=CC(=O)C=C[C@]5(C)[C@H]4[C@@H](O)C[C@]3(C)[C@]2(C(=O)CO)O1,inactive
3,COc1ccccc1N1CCN(CCCCNC(=O)c2ccc(-c3ccc(C(C)=O)cc3)cc2)CC1,inactive
4,C=Cc1ccc(S(=O)(=O)O)cc1,inactive
5,O=C(O)c1ccc(OCCCOc2ccc(C(=O)O)cc2)cc1,inactive
6,CC(=O)N/N=C/c1ccc([N+](=O)[O-])o1,inactive
